The test can be described thus: qHTS Assay for Spectroscopic Profiling in A488 Spectral Region. The following applies: compound autofluorescence. The essentials: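 Autofluorescence read at ex 480/em 540 nm after 15 min RT in 100 mM Tris pH 8.0; compound signal normalized to A488 standard series on each plate, reported as dye-equivalent concentration at each test concentration.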
For orientation: Quantitative high-throughput screening tests each substance at several concentrations.

Where [1] appears, read: max dye equivalency: Compound Type: qHTS ECL - SigmaAldrich, active compounds read high unless noted, outcome: dye equivalency, Compound Type: qHTS ECL - MLSMR unless noted.

The whole screen tested about 59,000 compounds, of which about 60 (0.1%) were called active. This is one part of a sample in which actives are shown more often than they occur. No rule for the calls is given here.

As for `COCCn1c(=O)c(-c2cccc(F)c2)nc2cncnc21`, the outcome under setting [1] was “inactive [dye equivalency, Compound Type: qHTS ECL - Pharmacopeia]”.
For `CCCn1c(SCC(N)=O)nnc1C(C)C`, the result under setting [1] was inactive.
Same read-out and setting: the value for `C=CCNC(=O)CCCC(=O)NCC=C` was “inactive [dye equivalency, Compound Type: qHTS ECL - DPISMR]”.
Consider `CN1CCN2c3ccccc3Cc3ccccc3[C@@H]2C1`, for which the outcome was “inactive” (dye equivalency, Compound Type: qHTS ECL - Prestwick) and “inactive” (dye equivalency, Compound Type: qHTS ECL - SigmaAldrich).
Turning to `CSc1nc(O)c(Cc2ccccc2)c(=O)[nH]1`, the result under setting [1] was inactive.
`O=C(Cn1c(-c2ccc(Cl)cc2)noc1=O)N1CCN(c2ccccc2F)CC1`: under setting [1], the outcome was inactive.
For the compound `CCN(Cc1cc2cc(C)ccc2[nH]c1=O)S(=O)(=O)c1ccccc1`, the outcome under setting [1] was inactive.
As for `CCCCOc1ccc(Cl)cc1CSc1nncn1N`, under setting [1], the outcome was “inactive [dye equivalency, Compound Type: qHTS ECL - DPISMR]”.
In the case of `O=c1cc(-c2ccccc2)[nH]c2nc(Cl)ccc12`, the outcome under setting [1] was “inactive [dye equivalency, Compound Type: qHTS ECL - SigmaAldrich]”.
Turning to `CN(C)C(=O)/N=N\C(=O)N(C)C`, under setting [1], the outcome is “inactive [dye equivalency, Compound Type: qHTS ECL - SigmaAldrich]”.
As for `COCCNc1cc(-c2c(C)noc2C)ncn1`, under setting [1], the outcome is “inactive [dye equivalency, Compound Type: qHTS ECL - Pharmacopeia]”.
Still for that read-out and setting: the entry for `CCON=C1C(C)(C)C(C)(C)C(C)(C)C1(C)C` is “inactive [dye equivalency, Compound Type: qHTS ECL - NCI]”; for `CN(C)c1ncc2nc(-c3ccc(F)cc3)c(=O)n(Cc3ccc(F)cc3)c2n1` it is “inactive [dye equivalency, Compound Type: qHTS ECL - Pharmacopeia]”.
As for `N#Cc1ccc(CN2CCCC3(CCN(C(=O)c4ccco4)CC3)C2)cc1`, under setting [1], the outcome is “inactive [dye equivalency, Compound Type: qHTS ECL - Pharmacopeia]”.
For `Cc1nc2cnc(Nc3ccccc3)nc2n(Cc2ccc(F)cc2)c1=O`, under setting [1], the outcome is “inactive [dye equivalency, Compound Type: qHTS ECL - Pharmacopeia]”.
In the case of `Brc1ccc(Nc2c3c(nc4ncnn24)CCC3)cc1`, the outcome under setting [1] was inactive.
The same measure, in the same setting: the value for `CCCc1nc2ccccc2c(C(=O)OCc2nnc(-c3cc(OC)c(OC)c(OC)c3)o2)c1CC` was “inactive”; that for `COC(=O)c1ccc(Oc2nc(NC(C)C)nc(SC)n2)cc1` was “inactive [dye equivalency, Compound Type: qHTS ECL - DPISMR]”; that for `Cc1cc(C)n2nc(C(=O)Oc3ccc4c(c3)OCO4)nc2n1` was “inactive”.
As to `COc1ccc2nc(NC3=NCN(CC4CCCO4)CN3)nc(C)c2c1` (stereo not given), the outcome under setting [1] was inactive.
In the case of `c1csc(CN2CCN(Cc3cccs3)C2c2cccs2)c1`, under setting [1], the outcome was inactive.
For `CCOC(=O)c1[nH]c2ccccc2c1N=C(C)N(CC)CC`, the outcome under setting [1] was inactive.
As to `COCCn1c(=O)c(-c2ccccc2)nc2cnc(N3CCOCC3)nc21`, the outcome under setting [1] was “inactive [dye equivalency, Compound Type: qHTS ECL - Pharmacopeia]”.
On the same count and under the same terms, the entry for `O=C(Nc1nn(Cc2ccccc2F)cc1Br)c1cccs1` is “inactive [dye equivalency, Compound Type: qHTS ECL - DPISMR]”; for `Cn1c(=S)c2[nH]c(SCCCc3ccccc3)nc2n(C)c1=O` it is “inactive [dye equivalency, Compound Type: qHTS ECL - NCI]”.
For the compound `CCC(C)n1[nH]c(=O)cc1N` (stereo not given), the result under setting [1] was inactive.
`COCCn1c(=O)c(-c2cc(F)cc(F)c2)nc2cncnc21`: under setting [1], the outcome was “inactive [dye equivalency, Compound Type: qHTS ECL - Pharmacopeia]”.
For the compound `COCCn1c(=O)c(-c2cc(F)cc(F)c2)nc2cnc(N3CCNCC3)nc21`, the outcome under setting [1] was “inactive [dye equivalency, Compound Type: qHTS ECL - Pharmacopeia]”.
Turning to `CC(C)NC(=O)N1CC[C@@]2(CCCN(C(=O)c3cccc(F)c3)C2)C1`, the max dye equivalency under setting [1] was 33 nM [Compound Type: qHTS ECL - Pharmacopeia, active compounds read high] (active).
Take `CC(=O)c1sc2nc(SCC(=O)N3CCCCC3)[nH]c(=O)c2c1C`: the outcome under setting [1] is “inactive [dye equivalency, Compound Type: qHTS ECL - DPISMR]”.
Consider `CCNc1ncc2nc(CCc3ccccc3)c(=O)n(-c3ccc(OC)cc3)c2n1`, for which the outcome under setting [1] is “inactive [dye equivalency, Compound Type: qHTS ECL - Pharmacopeia]”.
For the compound `O=C(c1cccc(F)c1)N1CCC2(CC1)CCN(c1ccccc1)CC2`, under setting [1], the outcome was “inactive [dye equivalency, Compound Type: qHTS ECL - Pharmacopeia]”.
The same measure, in the same setting: the entry for `CCc1nc(C)cn1S(=O)(=O)c1cc(OC)c(C)cc1C` is “inactive”.
For `CC[C@@H]1Cc2cc(O)ccc2C2=C1c1ccc(O)cc1C[C@H]2CC`, the outcome under setting [1] is “inactive [dye equivalency, Compound Type: qHTS ECL - SigmaAldrich]”.
Take `O=c1c(-c2cc(F)cc(F)c2)nc2cnc(Oc3ccccc3)nc2n1C[C@H]1CCCO1`: under setting [1], the outcome is “inactive [dye equivalency, Compound Type: qHTS ECL - Pharmacopeia]”.
For `Cc1noc(C)c1C(=O)OCC(=O)/C=C1\N(C)c2ccccc2C1(C)C`, under setting [1], the outcome was inactive.
Same read-out and setting: the entry for `COc1cc(C2C(C#N)=C(N)Oc3n[nH]c(-c4ccccn4)c32)cc(OC)c1OC` (stereo not given) is “inactive”; for `O=C(c1ccco1)N1CCN(CC(=O)N(C2CCCCC2)C2CCS(=O)(=O)C2)CC1` (stereo not given) it is “inactive”.
As for `Clc1ccc(Cn2ncc3c(NCc4cccnc4)ncnc32)cc1`, the outcome under setting [1] is “inactive [dye equivalency, Compound Type: qHTS ECL - DPISMR]”.
The same measure, in the same setting: the entry for `Cc1ccc(Oc2nc3ccccc3n3c(C)nnc23)cc1` is “inactive [dye equivalency, Compound Type: qHTS ECL - DPISMR]”.
For `CC1CN(C2CCN(C(=O)COc3ccccc3)CC2)CC(C)O1` (stereo not given), under setting [1], the result was inactive.
On to `Cn1c(=O)c(CCc2ccccc2)nc2cnc(Nc3ccccc3)nc21`, for which the outcome under setting [1] is “inactive [dye equivalency, Compound Type: qHTS ECL - Pharmacopeia]”.
In the case of `CN(C)c1ccc(CNC23CN4CN(CN(C4)C2)C3)cc1`, the outcome under setting [1] is “inactive [dye equivalency, Compound Type: qHTS ECL - DPISMR]”.
Turning to `Nc1ccc2c3c(cccc13)C(=O)NC2=O`, the max dye equivalency under setting [1] is 95 nM (active).

The values above are taken from PubChem BioAssay AID591 (National Center for Advancing Translational Sciences (NCATS), 2007).
